For four compounds, growth results are on record in PubChem BioAssay (NCI).

SMILES strings stand for the structures. The panel holds about 83,000 compounds, 20% with a hit somewhere; the sample as a whole holds those more often.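 Interpretation: 100, growth as untreated; towards 0, rising growth inhibition; 0, no net growth; 0 to -100, cell death. Compounds scoring below 10 were considered active.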 Unmarked numbers belong to inactive results. Activity calls are given as the source filed them.

Common to all, as to test: NCI-60 one-dose screen, 48 h (100 = growth as untreated, 0 = no growth, -100 = all killed)
For one assay, the system named is NCI-H23 lung. The conditions noted are these: 10 µM unless noted.
A further assay deals with NCI-H226 lung. The conditions noted are these: 10 µM unless noted.
The test system of a further assay is NCI-H322M lung. The conditions noted are these: 10 µM unless noted.
Another assay concerns NCI-H460 lung. The conditions noted are these: 10 µM unless noted.
In another assay the test system is HOP-92 NSCLC. The settings on record: 10 µM.
The test system of a further assay is NCI-H522 lung. The settings on record: 10 µM.
Another assay has as its system A549/ATCC NSCLC. The settings on record: 10 µM unless noted.
The subject of the next assay is 786-0 renal. The conditions noted are these: 10 µM unless noted.
Another assay deals with COLO 205 colon. The settings on record: 10 µM unless noted.
The test system of a further assay is DU-145 prostate. The settings on record: 10 µM unless noted.
A further assay concerns K-562 leukemia. The settings on record: 10 µM unless noted.
The test system of a further assay is MDA-MB-231 breast. The settings on record: 10 µM unless noted.
The next assay relates to RXF 393 renal. The conditions noted are these: 10 µM unless noted.
In the next assay the test system is SF-268 CNS. The settings on record: 10 µM unless noted.
The subject of the next assay is SF-295 CNS. The conditions noted are these: 10 µM unless noted.
The subject of a further assay is SF-539 CNS. The conditions noted are these: 10 µM unless noted.
A further assay has as its system UACC-257 melanoma. The conditions noted are these: 10 µM unless noted.
Another assay relates to M14 melanoma. The settings on record: 10 µM unless noted.
The subject of the next assay is MALME-3M melanoma. The conditions noted are these: 10 µM unless noted.

Consider `COc1ccccc1Nc1nnc(COc2ccc(CNC(=O)CCCC/C=C/C(C)C)cc2OC)o1`, for which the growth with NCI-H23 lung is 92.2%; with NCI-H226 lung it was 79.7%; in the assay on NCI-H322M lung, 97.4%; in the assay on NCI-H460 lung, 105%; in the assay on HOP-92 NSCLC, 79.1%; in the assay on NCI-H522 lung, 81%. In addition, the growth was 99.3% in the assay with A549/ATCC NSCLC; 96.2% with 786-0 renal; 125% in the assay with COLO 205 colon; 99% with DU-145 prostate; 67.9% in the assay on K-562 leukemia; 99.2% with MDA-MB-231 breast. Moreover, the growth with RXF 393 renal was 103%; in the assay on SF-268 CNS it was 90.8%; in the assay with SF-295 CNS, 88.8%; in the assay with SF-539 CNS it was 93.4%; in the assay on UACC-257 melanoma it was 96.7%; with M14 melanoma it was 95.4%.
`COc1cc2ncnc(-n3ncc4cc(NC(=O)Nc5ccccc5)ccc43)c2cc1OC`: the growth with NCI-H23 lung was 3.14% (active); in the assay on NCI-H226 lung it was -13.9% (active); in the assay with NCI-H322M lung, 30.9%; in the assay with NCI-H460 lung, 26.8%; in the assay with HOP-92 NSCLC, -20.3% (active); in the assay with NCI-H522 lung, 19.9%. The growth with A549/ATCC NSCLC is 24.1%; with 786-0 renal it was 28%; in the assay with DU-145 prostate, 10.5%; with K-562 leukemia, 39.1%; with MALME-3M melanoma, -13.8% (active); in the assay on MDA-MB-231 breast, -8.14% (active). The growth with RXF 393 renal is -84.3% (active); in the assay with SF-268 CNS, 21.7%; with SF-295 CNS, 26.9%; in the assay with SF-539 CNS it was 0.968% (active); in the assay with UACC-257 melanoma it was 28.7%; in the assay on M14 melanoma, 6.8% (active).
`CC1=NN(c2cccc(Cl)c2)C(=O)/C1=C\c1cn(-c2nc(N3CCOCC3)nc(N3CCOCC3)n2)c2ccccc12`: the growth with NCI-H23 lung is 100%; in the assay with NCI-H226 lung, 99.8%; with NCI-H322M lung, 91.9%; in the assay on NCI-H460 lung it was 112%; with HOP-92 NSCLC, 90.6%; in the assay with NCI-H522 lung it was 88.9%. Further, the growth was 99.2% with A549/ATCC NSCLC; 102% in the assay with 786-0 renal; 106% in the assay with DU-145 prostate; 114% in the assay on K-562 leukemia; 104% in the assay on MALME-3M melanoma; 112% with MDA-MB-231 breast. The growth is 115% in the assay on RXF 393 renal; 95.4% in the assay with SF-268 CNS; 105% with SF-295 CNS; 109% in the assay with SF-539 CNS; 106% in the assay on UACC-257 melanoma; 103% in the assay with M14 melanoma.
For the compound `Cc1ccc(OCCn2ccc(=O)n(CCOc3ccc(Cl)cc3C(=O)c3cc(C)cc(C)c3)c2=O)cc1`, the growth is 54.4% with NCI-H23 lung; 62.9% in the assay with NCI-H226 lung; 84.1% in the assay with NCI-H322M lung; 37.2% in the assay with NCI-H460 lung; 45.9% in the assay with HOP-92 NSCLC; 23.3% in the assay on NCI-H522 lung. For the same compound, the growth with A549/ATCC NSCLC is 41.7%; in the assay on 786-0 renal, 57.4%; with DU-145 prostate it was 73.3%; in the assay on K-562 leukemia, 13.2%; in the assay with MALME-3M melanoma it was 51.9%; with MDA-MB-231 breast, 46.8%. The growth in the assay with RXF 393 renal was 41.5%; in the assay with SF-268 CNS, 49.7%; in the assay with SF-295 CNS it was 51.1%; in the assay with SF-539 CNS, 53.7%; in the assay on UACC-257 melanoma it was 64.3%; in the assay on M14 melanoma, 24.7%.
